# From PubChem BioAssay (NCATS)
# Results filed as inconclusive are left out. Calls of active or inactive are those of the source. Calls come from the whole dose curve; as a rule, active = well fitted inhibition curve with a large enough effect; inconclusive = small, poorly fitted or top-dose-only effect; inactive = flat fitted curve, though single readings scatter.
# Test system: NIH3T3
# Assay: Cytotoxic Profiling of Annotated Libraries Using Quantitative High-Throughput Screening (AID 1296008); note: nearly all actives have a fitted effect of over 60% in size
# Settings: Five cell lines viability, CellTiter-Glo ATP luminescence, 48-72 h; max response: stronger effect = lower value
# Method in brief: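 Cells exposed to compounds for 48 or 72 hr at 37 degrees Celsius. Viability read as ATP-coupled luminescence with CellTiter-Glo after 10 min at room temperature.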
# % is set by controls: 0 for no effect and ±100 for the full control effect; potency is the fitted concentration of half-maximal effect.
SMILES,max response,Potency
CS(=O)(=O)c1ccc([C@H](CC2CCCC2)C(=O)Nc2nccs2)cc1,-48.7% (inactive),–
C/C(=C/CO)CC[C@@H]1[C@@](C)(O)CCC2C(C)(C)CCC[C@]21C (some centres not stated),-10.9% (inactive),–
NC1CCCCN(c2c(F)cc3c(=O)c(C(=O)O)cn(C4CC4)c3c2Cl)C1 (configuration not stated),1.34% (inactive),–
COc1cccc(C(=O)N2CCN(C(=O)COc3cccc(C)c3)CC2)c1OC,-5.08% (inactive),–
CCN1CCN(Cc2ccc(NC(=O)c3ccc(C)c(/C=C/c4cnc5[nH]ccc5c4OC)c3)cc2C(F)(F)F)CC1,–,5.17 µM (active)
CN1c2ccccc2C(=O)N2CCC3c4ccccc4NC3C21 (configuration not stated),–,7.18 µM (active)
CC1(C)CC2C(O)c3cocc3CC(C)(O)C2C1 (configuration not stated),2.81% (inactive),–
O=C(O)C(O[C@@H]1O[C@H](CO[C@@H]2O[C@H](CO)[C@@H](O)[C@H](O)[C@H]2O)[C@@H](O)[C@H](O)[C@H]1O)c1ccccc1 (some centres not stated),1.38% (inactive),–
CC1CCC2C(C(=O)O)=COC(O[C@@H]3O[C@H](CO)[C@@H](O)[C@H](O)[C@H]3O)C12 (some centres not stated),-1.59% (inactive),–
C=C(C)[C@@H]1CC[C@]2(C)CC[C@]3(C)[C@H](CC[C@@H]4[C@@]5(C)CC[C@@H](O)C(C)(C)[C@@H]5CC[C@]43C)[C@@H]12,1.04% (inactive),–
O=C(c1cn(Cc2cncn2Cc2ccc(Br)cc2)cc1-c1cccc2ccccc12)N1CCOCC1,–,7.31 µM (active)
C[C@@H]1[C@H]2[C@H](O[C@@H]3O[C@H](CO)[C@@H](O)[C@H](O)[C@H]3O)OC=C(C(=O)O)[C@H]2C[C@@H]1O,-4.16% (inactive),–
